# Active and inactive are the calls of the source.
# How the values were obtained:
# Albumin (Bos taurus) = Albumin (Bos taurus) (UniProt P02769); assay: bovine serum albumin binders on microarray, profiling panel, artefact control for SMM control protein annotation, biochemical, small-molecule microarray, Alexa647 label, 635/667 nm fluorescence (AID 1118); details: BSA-A647 binding, fluorescence 635 nm, higher = more signal;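 also: score merges 667 nm emission intensity and signal-to-noise per printed compound spot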
# Albumin (Bos taurus), sequence (P02769 whole entry, looked up): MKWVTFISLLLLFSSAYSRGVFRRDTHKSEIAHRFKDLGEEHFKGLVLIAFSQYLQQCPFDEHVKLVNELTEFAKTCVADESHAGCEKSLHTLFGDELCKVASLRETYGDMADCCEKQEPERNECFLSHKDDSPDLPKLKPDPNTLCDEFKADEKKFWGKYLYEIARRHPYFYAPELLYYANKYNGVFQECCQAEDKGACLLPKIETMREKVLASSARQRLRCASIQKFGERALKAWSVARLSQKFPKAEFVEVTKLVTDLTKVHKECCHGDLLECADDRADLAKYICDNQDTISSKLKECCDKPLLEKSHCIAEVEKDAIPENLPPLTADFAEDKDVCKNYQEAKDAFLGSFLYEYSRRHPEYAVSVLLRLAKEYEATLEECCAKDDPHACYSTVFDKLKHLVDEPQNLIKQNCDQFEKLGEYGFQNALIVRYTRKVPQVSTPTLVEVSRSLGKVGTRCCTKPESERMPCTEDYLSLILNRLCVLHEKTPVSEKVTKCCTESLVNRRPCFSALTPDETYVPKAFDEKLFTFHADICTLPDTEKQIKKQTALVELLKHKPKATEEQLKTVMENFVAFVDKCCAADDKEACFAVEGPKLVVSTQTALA
# [1] = small-molecule microarray binders of probe aXIP, primary screen, biochemical, NeuroSMM set, 635/667 nm fluorescence (AID 1119); details: higher = more signal, called active from +8 up or from −8 down;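 also: probe is the protein aXip251-270 applied at 1 µg/mL to compound-printed slides; binding of probe to printed compounds measured as 667 nm fluorescence plus signal to noise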
# [2] = small-molecule binders of probe aNOTCH3, primary screen, biochemical, small-molecule microarray, 635/667 nm fluorescence (AID 1120); details: higher = more signal;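 also: probe is a biotin-tagged antibody raised against NOTCH3 rather than NOTCH3 protein; score merges spot fluorescence near 667 nm with spot signal to noise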
# [3] = small-molecule binders of probe aNOTCH2, primary screen, biochemical, small-molecule microarray, 635/667 nm fluorescence (AID 1121); details: higher = more signal;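 also: score merges feature fluorescence read at 667 nm with its signal to noise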
# [4] = target: Carbonic anhydrase 2 (Homo sapiens) (UniProt P00918); assay: CAII small-molecule binders, profiling panel, biochemical, small-molecule microarray, Alexa647-labelled CAII (AID 1122); details: CAII-A647 binding fluorescence, higher = more signal
# [5] = COS7 lysate on small-molecule microarray, probe aHis, 635 nm (AID 1123); details: COS7 cell lysate, fluorescence, higher = more signal;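 also: z-score combines 667nm fluorescence intensity with signal-to-noise per printed compound spot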
# [6] = compound binding in COS7 lysate, probe aLAP1, primary screen, cell lysate, small-molecule microarray (AID 1124); details: probe aLAP1, fluorescence, higher = more signal;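 also: lysate comes from COS7 cells expressing LAP1 and is applied at 0.3 µg/mL; score merges spot fluorescence near 667 nm with signal-to-noise over triplicate slides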
# Sam68 (KHDRBS1) = assay: Sam68 small-molecule binders, primary screen, biochemical, small-molecule microarray, 635 nm fluorescence (AID 1125); details: small-molecule microarray binding, higher = more signal;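 also: score merges 667 nm channel intensity with signal to noise over triplicate slides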
# [7] = tested on: Chordin-like protein 2 (CHRDL2); assay: CHRDL2 small-molecule binders, primary screen, biochemical, small-molecule microarray, 635 nm fluorescence (AID 1126); details: small-molecule microarray binding, fluorescence 635 nm; higher = more signal;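 also: printed compound slides probed with Chrdl2 protein at 4 µg/mL for 1 h at 4 C; score merges 667 nm emission intensity with signal to noise over three replicate slides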
# [8] = target: Concanavalin-A (Canavalia ensiformis) (UniProt P02866); assay: ConA small-molecule binders, primary screen, artefact control for SMM control protein annotation, biochemical, small-molecule microarray, Alexa647 label, 635 nm (AID 1127); details: ConA-A647 binding fluorescence, higher = more signal;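 also: z combines 667 nm emission intensity with signal-to-noise across three replicate slides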
# Concanavalin-A (Canavalia ensiformis), sequence (P02866 whole entry, looked up): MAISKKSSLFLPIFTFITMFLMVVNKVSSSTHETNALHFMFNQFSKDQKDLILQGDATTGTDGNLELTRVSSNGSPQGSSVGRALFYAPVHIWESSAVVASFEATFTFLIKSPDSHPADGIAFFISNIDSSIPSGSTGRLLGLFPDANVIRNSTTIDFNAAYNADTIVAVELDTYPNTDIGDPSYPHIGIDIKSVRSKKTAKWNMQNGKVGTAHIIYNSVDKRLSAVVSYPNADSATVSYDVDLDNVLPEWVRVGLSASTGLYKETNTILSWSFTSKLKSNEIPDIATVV
# [9] = anti-His antibody binders, primary screen, artefact control for SMM control protein annotation, biochemical, small-molecule microarray, 635 nm fluorescence (AID 1128); details: anti-His Alexa647 antibody binding, higher = more signal;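 also: score merges feature fluorescence with signal-to-noise for each printed compound spot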
# [10] = tested on: Human papillomavirus type 1a E7 protein (residues 1-88); assay: HPV1a E7 small-molecule binders, primary screen, biochemical, small-molecule microarray, residues 1-88, 635 nm (AID 1129); details: small-molecule microarray binding, fluorescence 635 nm; higher = more signal
# [11] = target: Focal adhesion kinase 1 (Homo sapiens) (UniProt Q05397); assay: small-molecule microarray binders of FAK, primary screen, biochemical, 635/667 nm fluorescence, BSA, DTT (AID 1130); details: PTK2 binding, 635 nm fluorescence, higher = more signal;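 also: composite of spot emission at 667 nm and signal to noise over triplicate slides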
# Focal adhesion kinase 1 (Homo sapiens), sequence (Q05397 whole entry, looked up): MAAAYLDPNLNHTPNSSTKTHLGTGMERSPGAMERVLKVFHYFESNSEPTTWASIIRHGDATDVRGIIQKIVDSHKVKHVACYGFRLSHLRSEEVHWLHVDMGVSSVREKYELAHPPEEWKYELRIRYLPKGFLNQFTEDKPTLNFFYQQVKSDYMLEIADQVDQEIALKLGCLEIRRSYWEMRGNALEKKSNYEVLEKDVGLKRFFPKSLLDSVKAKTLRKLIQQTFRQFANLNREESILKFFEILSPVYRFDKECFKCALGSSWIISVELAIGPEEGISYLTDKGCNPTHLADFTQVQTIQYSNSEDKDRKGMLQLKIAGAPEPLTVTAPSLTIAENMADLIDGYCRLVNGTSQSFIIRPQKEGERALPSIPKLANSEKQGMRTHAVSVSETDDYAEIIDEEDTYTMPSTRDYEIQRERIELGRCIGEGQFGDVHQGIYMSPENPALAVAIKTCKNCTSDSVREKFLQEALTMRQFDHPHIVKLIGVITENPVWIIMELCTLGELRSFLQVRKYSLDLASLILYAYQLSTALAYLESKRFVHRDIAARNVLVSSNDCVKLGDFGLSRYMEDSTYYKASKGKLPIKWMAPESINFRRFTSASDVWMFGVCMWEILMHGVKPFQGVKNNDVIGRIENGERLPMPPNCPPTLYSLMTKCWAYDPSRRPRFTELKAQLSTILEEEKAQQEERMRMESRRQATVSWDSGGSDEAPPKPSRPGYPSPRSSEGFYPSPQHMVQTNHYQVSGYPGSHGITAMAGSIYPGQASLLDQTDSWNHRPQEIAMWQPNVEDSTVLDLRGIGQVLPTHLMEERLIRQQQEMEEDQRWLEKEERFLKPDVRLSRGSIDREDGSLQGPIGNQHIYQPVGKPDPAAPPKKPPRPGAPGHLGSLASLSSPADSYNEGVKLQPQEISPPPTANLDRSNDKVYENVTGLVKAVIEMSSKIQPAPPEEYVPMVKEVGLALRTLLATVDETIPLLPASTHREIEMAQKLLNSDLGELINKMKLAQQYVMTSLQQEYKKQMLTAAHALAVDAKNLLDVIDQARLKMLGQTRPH
# [12] = tested on: Fibrinogen (Alexa647-labelled); assay: fibrinogen binders on compound microarrays, profiling panel, artefact control for SMM control-protein annotation, biochemical, small-molecule microarray, 635/667 nm fluorescence (AID 1131); details: fibrinogen-A647 binding fluorescence, higher = more signal;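 also: z-score merges 667 nm fluorescence with per-spot signal-to-noise over triplicate slides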
# [13] = target: Follistatin (Homo sapiens) (UniProt P19883); assay: follistatin binders on small-molecule microarrays, primary screen, biochemical, small-molecule microarray, 635/667 nm fluorescence (AID 1132); details: FST binding, 635 nm fluorescence, higher = more signal
# Follistatin (Homo sapiens), sequence (P19883 whole entry, looked up): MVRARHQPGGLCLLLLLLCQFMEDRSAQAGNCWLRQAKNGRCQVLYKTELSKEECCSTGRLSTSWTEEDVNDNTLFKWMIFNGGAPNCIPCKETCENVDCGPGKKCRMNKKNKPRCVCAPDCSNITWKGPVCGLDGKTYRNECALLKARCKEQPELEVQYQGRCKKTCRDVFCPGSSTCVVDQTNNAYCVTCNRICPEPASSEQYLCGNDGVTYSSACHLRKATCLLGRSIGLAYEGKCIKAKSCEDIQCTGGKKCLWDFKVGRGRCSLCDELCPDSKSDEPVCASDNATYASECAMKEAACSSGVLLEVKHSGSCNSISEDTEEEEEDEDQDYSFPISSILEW
# [14] = target: Fibroblast growth factor 2 (Homo sapiens) (UniProt P09038); assay: FGF2 binders on small-molecule microarrays, primary screen, biochemical, small-molecule microarray, 635/667 nm fluorescence (AID 1133); details: small-molecule microarray binding, FGF2, fluorescence 635/667; higher = more signal
# Fibroblast growth factor 2 (Homo sapiens), sequence (P09038 whole entry, looked up): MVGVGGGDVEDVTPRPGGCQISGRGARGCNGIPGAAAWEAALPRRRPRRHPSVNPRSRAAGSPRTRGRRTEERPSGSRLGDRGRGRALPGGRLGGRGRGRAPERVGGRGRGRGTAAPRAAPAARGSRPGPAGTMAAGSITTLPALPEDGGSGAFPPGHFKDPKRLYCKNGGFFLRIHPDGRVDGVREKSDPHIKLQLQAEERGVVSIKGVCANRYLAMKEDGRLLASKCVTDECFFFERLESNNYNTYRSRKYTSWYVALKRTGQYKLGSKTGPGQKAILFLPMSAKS
# [15] = mitochondrial membrane potential change in A549 cells, profiling panel, cell-based, JC-1 fluorescence, basal, 24 h, 100 nL (AID 1138); details: higher = more signal;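 also: A549 lung adenocarcinoma cells under basal conditions with no added stimulus; test concentration not given here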
# Lefty1 = Lefty1 binders on small-molecule microarrays, primary screen, biochemical, small-molecule microarray, 635/667 nm fluorescence (AID 1139); details: small-molecule microarray binding, fluorescence 635/667; higher = more signal
# [16] = tested on: wheat germ agglutinin (Triticum aestivum), Alexa647-labelled; assay: wheat germ agglutinin binders on compound microarrays, profiling panel, artefact control for SMM control-protein annotation, biochemical, small-molecule microarray, 635/667 nm fluorescence (AID 1140); details: WGA-A647 binding, 635 nm fluorescence, higher = more signal;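 also: score merges 667 nm feature emission with signal to noise over triplicate slides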
# [17] = target: Luciferin 4-monooxygenase (Photinus pyralis) (UniProt P08659); assay: firefly luciferase enzyme inhibitors, primary screen, biochemical, luminescence, purified enzyme, 2006 set (AID 1141); details: SteadyGlo luminescence, 30 min, higher = more signal, called active from +8 up or from −8 down;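 also: cell-free assay with purified firefly luciferase at 100 ng per well in PBS; test concentration not given here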
# Luciferin 4-monooxygenase (Photinus pyralis), sequence (P08659 whole entry, looked up): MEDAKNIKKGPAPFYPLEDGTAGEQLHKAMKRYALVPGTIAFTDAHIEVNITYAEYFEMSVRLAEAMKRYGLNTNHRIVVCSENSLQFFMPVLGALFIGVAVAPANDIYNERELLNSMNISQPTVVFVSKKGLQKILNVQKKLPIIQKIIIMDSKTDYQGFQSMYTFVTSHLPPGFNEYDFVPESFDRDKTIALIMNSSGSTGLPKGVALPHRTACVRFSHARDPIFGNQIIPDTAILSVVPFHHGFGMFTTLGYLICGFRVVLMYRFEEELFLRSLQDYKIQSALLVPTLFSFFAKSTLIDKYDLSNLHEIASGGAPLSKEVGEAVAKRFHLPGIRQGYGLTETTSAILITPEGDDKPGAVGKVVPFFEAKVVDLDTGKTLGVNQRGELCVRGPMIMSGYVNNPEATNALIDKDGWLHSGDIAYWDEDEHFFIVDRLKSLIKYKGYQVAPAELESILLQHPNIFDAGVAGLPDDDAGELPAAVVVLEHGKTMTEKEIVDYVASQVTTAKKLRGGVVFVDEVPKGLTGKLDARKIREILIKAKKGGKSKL
Structure (SMILES),composite z-score (Albumin (Bos taurus)),composite Z-score [1],composite z-score [2],composite z-score [3],composite z-score [4],composite z-score [5],composite z-score [6],composite z-score (Sam68 (KHDRBS1)),composite z-score [7],composite z-score [8],composite z-score [9],composite z-score [10],composite z-score [11],composite z-score [12],composite z-score [13],composite z-score [14],z-score [15],composite z-score (Lefty1),composite z-score [16],z-score [17]
O=C1[C@H]2[C@H]3[C@H](O)[C@H](O)CC(=NOC[C@@H](O)COCc4ccco4)[C@@H]3CC[C@H]2C(=O)N1c1ccc(F)cc1F,-0.126,-0.397 (inactive),-0.205,-0.14,-0.438,-1.08,0.0425,0.235,1.38,-0.359,-0.0634,0.126,-0.358,-0.313,0.532,0.646,-0.808,0.59,-0.385,1.03 (inactive)
C=CCN1C(=O)[C@]2(O[C@H](CCn3cc(CCO)nn3)[C@@H]([Si](C)(C)c3ccc(OC)cc3)[C@@H]2C)c2cc(N3CCOC3=O)ccc21,0.617,-0.217 (inactive),-0.161,-0.104,0.368,1.88,1.21,0.448,-0.34,1.13,0.766,1.2,0.469,0.338,-0.293,-0.0054,0.982,0.0269,0.574,-1.8 (inactive)
N#Cc1ccc(NN2C(C(O)c3cccc4ccccc34)C=CC3C(=O)N(c4ccccc4)C(=O)C32)cc1 (stereo not given),0.595,0.544 (inactive),0.479,0.0687,0.696,2.82,0.599,1.31,-0.0989,0.926,1.06,1.24,0.413,0.965,1.23,-0.24,1.11,0.279,1.24,0.512 (inactive)
CC(C)=CCCC(C)=CCON=C1C[C@@H](O)[C@@H](O)[C@@H]2[C@@H]3C(=O)N(C[C@@H]4CCCO4)C(=O)[C@@H]3CC[C@@H]12,-0.506,2.86 (inactive),-0.0328,-0.0907,0.452,0.877,-0.108,1.3,1.39,0.296,0.875,1.13,0.121,0.971,1.06,1.07,-0.26,1.26,0.59,0.722 (inactive)
O=C1[C@H]2[C@H]3[C@H](O)[C@H](O)CC(=NOC[C@@H](O)COCc4ccco4)[C@H]3CC[C@H]2C(=O)N1c1cccc(Oc2ccccc2)c1,0.355,-0.705 (inactive),-0.304,-0.133,0.364,-0.607,0.137,-0.572,-0.573,-0.785,-0.304,-0.438,-0.112,-1.32,-0.924,-0.701,0.89,-0.021,0.503,0.481 (inactive)

# Reference: PubChem BioAssay
